The whole screen tested about 310,000 compounds, of which about 14,000 (4.5%) showed an effect of 50% or more. The effect is printed as a negative number. What follows is part of a selection rich in strong results, with near analogues and random picks from the rest.
target: human ether-à-go-go-related gene (hERG) potassium channel (human, UniProt Q12809); assay: primary screen, population patch clamp on CHO cells stably expressing hERG; higher = less effect of the substance
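Note: peak tail current of the secondary pulse compared with the same well before compound.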

Chain of human ether-à-go-go-related gene (hERG) potassium channel (Q12809 whole entry, looked up): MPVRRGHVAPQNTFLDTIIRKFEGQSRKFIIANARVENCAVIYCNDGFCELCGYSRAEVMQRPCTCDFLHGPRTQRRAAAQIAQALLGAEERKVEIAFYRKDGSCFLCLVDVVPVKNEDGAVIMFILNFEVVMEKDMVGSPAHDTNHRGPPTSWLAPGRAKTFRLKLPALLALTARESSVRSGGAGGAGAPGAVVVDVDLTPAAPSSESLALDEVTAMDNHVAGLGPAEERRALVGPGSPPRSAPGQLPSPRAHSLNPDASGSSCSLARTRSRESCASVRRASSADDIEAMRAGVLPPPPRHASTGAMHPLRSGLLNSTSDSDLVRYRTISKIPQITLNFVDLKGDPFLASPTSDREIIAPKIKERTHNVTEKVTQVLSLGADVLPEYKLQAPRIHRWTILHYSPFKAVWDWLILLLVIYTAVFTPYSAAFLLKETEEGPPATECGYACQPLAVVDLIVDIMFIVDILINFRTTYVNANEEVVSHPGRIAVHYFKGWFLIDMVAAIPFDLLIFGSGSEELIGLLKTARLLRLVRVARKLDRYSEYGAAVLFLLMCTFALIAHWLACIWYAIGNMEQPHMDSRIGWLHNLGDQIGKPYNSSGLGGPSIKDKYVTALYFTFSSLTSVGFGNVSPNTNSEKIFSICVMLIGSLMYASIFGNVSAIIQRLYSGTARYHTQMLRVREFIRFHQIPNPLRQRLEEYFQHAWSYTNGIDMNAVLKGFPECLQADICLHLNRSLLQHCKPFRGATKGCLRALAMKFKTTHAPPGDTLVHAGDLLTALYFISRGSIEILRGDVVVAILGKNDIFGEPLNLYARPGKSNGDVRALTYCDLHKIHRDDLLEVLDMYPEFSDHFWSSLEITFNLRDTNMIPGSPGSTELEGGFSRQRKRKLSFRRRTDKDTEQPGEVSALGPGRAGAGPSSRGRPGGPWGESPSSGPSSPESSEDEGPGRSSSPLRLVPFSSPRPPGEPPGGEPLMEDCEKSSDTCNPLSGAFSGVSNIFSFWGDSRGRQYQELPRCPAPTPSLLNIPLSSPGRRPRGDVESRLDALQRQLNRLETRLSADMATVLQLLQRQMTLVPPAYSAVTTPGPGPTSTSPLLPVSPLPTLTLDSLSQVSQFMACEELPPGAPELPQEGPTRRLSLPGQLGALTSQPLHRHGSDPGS

SMILES	hERG current change (%, negative = inhibition) at 10uM [%]
N#Cc1ccccc1S(=O)(=O)N1CCN(C(=O)c2cn(-c3ccccc3)nc2-c2cccnc2)CC1	-48
CCOC(=O)C1CCN(S(=O)(=O)c2cccc(-c3cn4ccccc4n3)c2)CC1	-60.4
O=C(Nc1cccc(Cl)c1)c1cc([N+](=O)[O-])ccc1N1CCN(CCO)CC1	-53
C=CCn1c(SCC(=O)Nc2cc(C)on2)nc2sc3c(c2c1=O)CCCC3	-4
COCCn1c(SCC(=O)NC2CCCC2)nnc1C(C)C	22.6
O=C(NC1CCCCCC1)c1cccnc1Sc1ccccc1	-15.4
Cc1cccc(N2C(=O)C(O)=C(C(=O)c3cccs3)C2c2ccc(F)cc2)n1 (centres unmarked)	14.9
CCOc1cc(C(=O)N/N=C(\C)Cc2ccc(OC)cc2)cc(OCC)c1OCC	-3.15
O=C(NCc1ccc(F)cc1)NC(=O)c1ccc(Cl)cc1	8.5
COc1ccccc1N1CCN(C(=O)c2cn(-c3ccccc3)nc2-c2cccnc2)CC1	-50.2
O=C1N(Cc2cccnc2)C[C@@H]2C[C@@H](c3cccc(C(F)(F)F)c3)N3CCC[C@@]123	-10.3
COc1ccc2c(c1)C(NS(=O)(=O)OCC(Cl)(Cl)Cl)CCC2 (centres unmarked)	-0.647
C=CCNC(=O)CSc1n[nH]c(-c2cc(Cl)ccc2OC)n1	8.25
CCCCC(=O)N/N=C/c1c(O)n(CCc2ccccc2)c(=O)[nH]c1=O	18.3
CCOP(=O)(OCC)C(NS(=O)(=O)c1ccccc1)C(Cl)(Cl)Cl (centres unmarked)	11.9
O=C(OCC(=O)N1CCOCC1)c1cccc(S(=O)(=O)N2CCCc3ccccc32)c1	-24.9
CCCCOC(=O)Cn1c2ccc(OC)cc2c2nc3ccccc3nc21	-6.29
O=C(c1ccc(CSCc2ccccc2F)o1)N1CCN(c2ccc(N3CCOCC3)nn2)CC1	-66.7
CCn1c(CNC(=O)c2cccs2)n[nH]c1=S	3.27
COCCNc1nc(-c2ccc(OC)cc2)c(-c2ccc(OC)cc2)s1	15.3
NNC(=O)c1nc[nH]c1C(=O)Nc1ccccc1	24.1
COc1ccc(CC(=O)NC(C)CCc2ccccc2)cc1OC (centres unmarked)	8.96

SMILES	hERG current change (%, negative = inhibition) at 10uM [%]
CN(Cc1cnn(C)c1)Cc1nc(-c2ccc(Cl)cc2)no1	-4.26
Cc1cccc(C)c1NC(=O)CCS(=O)(=O)c1cccc2nsnc12	-4.59
O=C(O)c1cccnc1SCc1ccccc1	-1.22
CCN(CC)S(=O)(=O)c1ccc(-c2nnc(SCc3nnc(-c4ccc(C)cc4)o3)n2CC)cc1	-55.2
O=C(CN1CCC(n2cnc3cc(F)ccc32)CC1)Nc1ccccc1Br	-87.8
c1ccc(-c2ncc3ccccn23)cc1	-3.24
Cn1c(N)c(N=Nc2ccc(S(N)(=O)=O)cc2)c(=O)n(C)c1=O	27.6
CCOP(=O)(OCC)C(Nc1ccc([N+](=O)[O-])cc1)c1ccc(Cl)cc1 (centres unmarked)	-76
Fc1ccc(Cn2nnnc2CN2CCC(n3nnc4cc(C(F)(F)F)ccc43)CC2)cc1	-69.6
Cc1ccc(C(=O)C2CCN(CC(=O)Nc3ccc4c(c3)OCCO4)CC2)cc1	-2.3
NNC(=O)Cn1nc(Cc2ccccc2)n(N)c1=O	8.22
CC(C)c1nc(CNC(=O)C2CCC(=O)N(CCc3ccc(Cl)cc3)C2)no1 (centres unmarked)	-27.6
CCOCCCNC(=O)c1ccc(-n2c(=S)[nH]c3ccccc3c2=O)cc1	10.8
O=C(c1cc(-c2ccc(Cl)cc2Cl)on1)N1CCOCC1	-9.72
CCC(=O)NC(C)c1nc2ccccc2n1C (centres unmarked)	1.29
O=Cc1ccc(N2N=C(c3ccccc3)CC2c2ccccc2)cc1 (centres unmarked)	24.3
CC(C)(C)OC(=O)NNc1c2ccccc2nc2ccccc12	-27.7
CN(/N=C/c1ccco1)C1=NS(=O)(=O)c2ccccc21	4.85
CCOC(=O)c1cn2nc(N3CCCC3)ccc2n1	1.32
CCOC(=O)Cn1c(S(=O)(=O)Cc2ccccc2Cl)nc(-c2ccccc2)c1-c1ccccc1	-6.2
Cc1ccccc1C(=O)c1cccn1CC(=O)NCc1ccccc1	21.7
CN1CCN(Cc2cccc(Oc3ccc(Cl)cc3)c2)CC1	1.98

— article PMC4336329 (PLoS ONE, 2015)
